Test results as given in the supplement of paper PMC4100887.
± gives the standard deviation of the averaged measurements.

How the values were obtained:
IMR-90 = experiment: relative cell viability (ATPlite) vs untreated control (fraction); higher = less toxic; details: 1 µM; 72 h
K562 [1] = experiment: as above; details: 1 µM; 72 h
K562 [2] = experiment: relative cell viability (ATPlite) vs untreated control, with imatinib (fraction); higher = less toxic; details: 1 µM; 72 h; imatinib 0.125 µM

CCCCc1c(-c2ccc(OC)cc2)[nH]c2nccnc12 [Aloisine, RP106]
relative cell viability (IMR-90): 0.897 ± 0.069
relative cell viability (K562 [1]): 0.929 ± 0.046
relative cell viability (K562 [2]): 0.819 ± 0.05

CCCC(=O)Oc1ccc2[nH]c(C(=O)c3cc4ccccc4[nH]3)cc2c1 [PDGF Receptor Tyrosine Kinase Inhibitor II]
relative cell viability (IMR-90): 1.01 ± 0.064
relative cell viability (K562 [1]): 0.812 ± 0.097
relative cell viability (K562 [2]): 0.77 ± 0.025

Cc1nc2cc3nc(-c4cccs4)cnc3cc2n1C
relative cell viability (IMR-90): 0.894 ± 0.058
relative cell viability (K562 [1]): 0.343 ± 0.04
relative cell viability (K562 [2]): 0.288 ± 0.015

N#CCCc1ccc2c(c1)-c1[nH]c3ccc([N+](=O)[O-])cc3c1CC(=O)N2 [Alsterpaullone, 2-Cyanoethyl]
relative cell viability (IMR-90): 1 ± 0.039
relative cell viability (K562 [1]): 0.307 ± 0.05
relative cell viability (K562 [2]): 0.153 ± 0.036

Oc1cccc(-c2nc(N3CCOCC3)c3oc4ncccc4c3n2)c1
relative cell viability (IMR-90): 0.958 ± 0.099
relative cell viability (K562 [1]): 0.741 ± 0.015
relative cell viability (K562 [2]): 0.513 ± 0.045

CN1C(=O)C(c2c[nH]c3ccccc23)=C(c2c[nH]c3ccccc23)C1=O [Bisindolylmaleimide V]
relative cell viability (IMR-90): 0.936 ± 0.091
relative cell viability (K562 [1]): 0.88 ± 0.053
relative cell viability (K562 [2]): 0.77 ± 0.0092

c1ccc2c(-c3ccncc3)c[nH]c2c1 [Rho Kinase Inhibitor III, Rockout]
relative cell viability (IMR-90): 0.814 ± 0.19
relative cell viability (K562 [1]): 0.833 ± 0.097
relative cell viability (K562 [2]): 0.683 ± 0.029

O=C1Nc2ccc(Br)cc2/C1=C/c1cc2c([nH]1)CCCC2 [VEGF Receptor 2 Kinase Inhibitor II]
relative cell viability (IMR-90): 0.979 ± 0.059
relative cell viability (K562 [1]): 0.864 ± 0.081
relative cell viability (K562 [2]): 0.782 ± 0.054

CCN(CC)C(=O)c1ccc(Nc2nc(OCC3CCCCC3)c3[nH]cnc3n2)cc1 [Cdk2 Inhibitor IV, NU6140]
relative cell viability (IMR-90): 1.03 ± 0.076
relative cell viability (K562 [1]): 0.775 ± 0.041
relative cell viability (K562 [2]): 0.672 ± 0.031

COc1ccc(-c2cnc3c(-c4ccsc4)cnn3c2)cc1 [VEGF Receptor 2 Kinase Inhibitor IV]
relative cell viability (IMR-90): 0.993 ± 0.1
relative cell viability (K562 [1]): 0.893 ± 0.072
relative cell viability (K562 [2]): 0.726 ± 0.067

O=C(Nc1ccncc1)Nc1c(Cl)cc(Cl)cc1Cl [Rho Kinase Inhibitor II]
relative cell viability (IMR-90): 1.08 ± 0.11
relative cell viability (K562 [1]): 0.856 ± 0.056
relative cell viability (K562 [2]): 0.743 ± 0.03

Cc1ccc([N+](=O)[O-])cc1S(=O)(=O)N(C)/N=C/c1cnc2ccc(Br)cn12 [PI 3-Kα Inhibitor VIII]
relative cell viability (IMR-90): 0.166 ± 0.031
relative cell viability (K562 [1]): 0.763 ± 0.071
relative cell viability (K562 [2]): 0.681 ± 0.044

Nc1ccc(-c2cccc3c(=O)cc(N4CCOCC4)oc23)cc1
relative cell viability (IMR-90): 0.822 ± 0.13
relative cell viability (K562 [1]): 0.79 ± 0.094
relative cell viability (K562 [2]): 0.627 ± 0.056

O=C(Nc1cccc(Nc2nccc(Nc3cccc(C(F)(F)F)c3)n2)c1)C1CC1 [Aurora Kinase Inhibitor III]
relative cell viability (IMR-90): 0.892 ± 0.074
relative cell viability (K562 [1]): 0.892 ± 0.044
relative cell viability (K562 [2]): 0.755 ± 0.05

Cc1cc2ncc(-c3ccccc3)nc2cc1C
relative cell viability (IMR-90): 0.969 ± 0.069
relative cell viability (K562 [1]): 0.836 ± 0.094
relative cell viability (K562 [2]): 0.719 ± 0.05

CNc1cc2c(Nc3cccc(Br)c3)ncnc2cn1
relative cell viability (IMR-90): 1.04 ± 0.053
relative cell viability (K562 [1]): 0.995 ± 0.043
relative cell viability (K562 [2]): 0.807 ± 0.023

Cc1cc(Nc2nc(-c3ccccc3)nc3ccccc23)n[nH]1 [GSK-3 Inhibitor XIII]
relative cell viability (IMR-90): 1 ± 0.059
relative cell viability (K562 [1]): 0.937 ± 0.041
relative cell viability (K562 [2]): 0.711 ± 0.034

N#Cc1c(C2CCNCC2)cc(-c2c(O)cccc2OCC2CC2)nc1N [IKK-2 Inhibitor VIII]
relative cell viability (IMR-90): 1.01 ± 0.12
relative cell viability (K562 [1]): 0.871 ± 0.048
relative cell viability (K562 [2]): 0.718 ± 0.021

Cc1ncc2ccccc2c1C#N [4-Cyano-3-methylisoquinoline]
relative cell viability (IMR-90): 0.955 ± 0.066
relative cell viability (K562 [1]): 0.917 ± 0.06
relative cell viability (K562 [2]): 0.828 ± 0.032

CCCCCCOC(=O)[C@]1(O)C[C@@H]2O[C@@]1(C)n1c3ccccc3c3c4c(c5c6ccccc6n2c5c31)C(=O)NC4
relative cell viability (IMR-90): 1.05 ± 0.14
relative cell viability (K562 [1]): 0.825 ± 0.056
relative cell viability (K562 [2]): 0.764 ± 0.02

O=c1[nH][nH]c2nnc(-c3c(-c4ccccc4)nn4ccccc34)cc12 [ERK Inhibitor II, Negative control]
relative cell viability (IMR-90): 0.966 ± 0.077
relative cell viability (K562 [1]): 0.833 ± 0.086
relative cell viability (K562 [2]): 0.758 ± 0.019

CC(=O)O/N=C1/C(c2c(O)[nH]c3cc(Br)ccc23)=Nc2ccccc21 [GSK-3 Inhibitor X]
relative cell viability (IMR-90): 0.903 ± 0.052
relative cell viability (K562 [1]): 0.885 ± 0.08
relative cell viability (K562 [2]): 0.76 ± 0.036

CC(=O)c1ccc(N2CCOCC2)cc1O [DNA-PK Inhibitor III]
relative cell viability (IMR-90): 1.02 ± 0.093
relative cell viability (K562 [1]): 0.878 ± 0.059
relative cell viability (K562 [2]): 0.782 ± 0.027

COc1ccc2nc3n[nH]c(C)c3c(NCCOCCO)c2c1
relative cell viability (IMR-90): 1 ± 0.077
relative cell viability (K562 [1]): 1.02 ± 0.064
relative cell viability (K562 [2]): 0.843 ± 0.066

COc1cc2ncnc(Nc3ccc(Cl)cc3Cl)c2cc1OC [Ste11 MAPKKK Activation Inhibitor]
relative cell viability (IMR-90): 0.946 ± 0.13
relative cell viability (K562 [1]): 0.802 ± 0.084
relative cell viability (K562 [2]): 0.71 ± 0.076

O=C(Nc1cc(C(F)(F)F)cc(C(F)(F)F)c1)c1cc(Cl)ccc1O [IKK-2 Inhibitor V]
relative cell viability (IMR-90): 0.878 ± 0.28
relative cell viability (K562 [1]): 0.505 ± 0.03
relative cell viability (K562 [2]): 0.477 ± 0.011

O=C1C(Cl)=C(N2C(=O)CCC2=O)C(=O)c2ccccc21 [MEK Inhibitor II]
relative cell viability (IMR-90): 1.01 ± 0.11
relative cell viability (K562 [1]): 0.802 ± 0.089
relative cell viability (K562 [2]): 0.653 ± 0.071

O=C1NC(=O)C(c2cn(CCCO)c3ncccc23)=C1c1cnccn1 [GSK-3b Inhibitor XI]
relative cell viability (IMR-90): 1.02 ± 0.054
relative cell viability (K562 [1]): 0.915 ± 0.075
relative cell viability (K562 [2]): 0.757 ± 0.046

CN(C)CCCn1cc(C2=C(c3c[nH]c4ccccc34)C(=O)NC2=O)c2ccccc21 [Bisindolylmaleimide I]
relative cell viability (IMR-90): 0.895 ± 0.12
relative cell viability (K562 [1]): 0.169 ± 0.052
relative cell viability (K562 [2]): 0.137 ± 0.042
